Test results: PubChem BioAssay AID1634 (National Center for Advancing Translational Sciences (NCATS), 2009)
Screen size: about 260,000 compounds; about 150 (0.058%) were called active. A call without a number means that no potency is given here. The sample holds actives, similar compounds and a random draw of the others, so the mix is not that of the screen. Calls come from the whole dose curve; as a rule, active = well fitted inhibition curve with a large enough effect; inconclusive = small, poorly fitted or top-dose-only effect; inactive = no such curve, though single readings can be large or run the other way.

molecular target: Pyruvate kinase PKM (Homo sapiens) (UniProt P14618); test: qHTS Assay for Inhibitors of Human Muscle isoform 2 Pyruvate Kinase; conditions: purified PKM2, ATP generation, Kinase-Glo luminescence; series mostly up to 57.5 µM; note: nearly all actives have a fitted effect of over 60% in size
Procedure: NIH Chemical Genomics Center [NCGC] Matthew G. Vander Heiden, M.D., Ph.D. [Harvard Medical School, 77 Avenue Louis Pasteur, Boston, MA 02115] […] ATP generation was detected in a coupled reaction by luciferase-mediated luminescence, an ATP-dependent process. […] The enzyme was assayed at an intermediate level of activity to screen for both inhibitors and activators.
NCGC Assay Protocol Summary: Three uL of substrate mix (at r.t.) in assay buffer (50 mM Imidazole pH7.2, 50 mM KCl, 7 mM MgCl2, 0.01% Tween 20, 0.05% BSA) was dispensed into white solid bottom 1,536 well microtiter plates so that the final concentrations of substrates in the assay were 0.1 mM ADP and 0.5 mM PEP. 23 nL of compound were delivered by a pin tool and 1 uL of enzyme mix in assay buffer (4 degree Celsius) was added. Plates were incubated at room temperature for 1 hour. Two uL of detection mix (Kinase-Glo, Promega; at 4 degree Celsius protected from light) was added and luminescence read by a ViewLux (Perkin Elmer) at 5 second exposure/plate. Data were normalized to the uninhibited and AC100 inhibition (no enzyme). To monitor activation, the first column contained a titration of the activator, NCGC00031955-01 (16-point 1:2 dilutions in duplicate starting at 57 uM) and the first 16 rows of column 4 contained 57 uM of NCGC00031955-01.
Potency is the fitted concentration of half-maximal effect.

Sequence of Pyruvate kinase PKM (Homo sapiens) (P14618 whole entry, looked up, canonical isoform): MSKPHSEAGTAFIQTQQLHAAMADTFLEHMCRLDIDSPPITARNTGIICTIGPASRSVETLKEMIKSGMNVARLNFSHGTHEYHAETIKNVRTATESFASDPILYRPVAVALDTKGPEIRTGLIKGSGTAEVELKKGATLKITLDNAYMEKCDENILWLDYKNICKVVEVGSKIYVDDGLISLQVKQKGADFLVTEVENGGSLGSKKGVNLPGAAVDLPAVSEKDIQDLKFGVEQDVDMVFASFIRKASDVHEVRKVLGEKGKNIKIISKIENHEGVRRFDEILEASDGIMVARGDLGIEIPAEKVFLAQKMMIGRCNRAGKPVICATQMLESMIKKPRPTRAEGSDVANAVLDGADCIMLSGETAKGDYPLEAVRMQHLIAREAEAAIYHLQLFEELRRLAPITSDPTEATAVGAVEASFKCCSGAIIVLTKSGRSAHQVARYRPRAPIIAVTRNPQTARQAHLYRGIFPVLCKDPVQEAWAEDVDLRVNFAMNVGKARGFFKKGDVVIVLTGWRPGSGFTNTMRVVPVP

Row | Structure (SMILES) | Potency
1 | CN(C)c1ccc(C=C2C(=O)OC3(CCCC3)OC2=O)cc1 | inactive
2 | O=C(Cc1cccs1)Nc1nnc(C2CC2)s1 | inactive
3 | Cc1ccccc1CN1C[C@@H]2C[C@@H](c3cn(C)nc3-c3ccccc3)N3CCC[C@@]23C1=O | inactive
4 | Cc1noc(C)c1S(=O)(=O)Nc1ccc(C(=O)N2CCN(c3ccc(F)cc3)CC2)cc1 | inactive
5 | Cc1cccc(C)c1NC1=NC(=S)N(c2ccc(N(C)C)cc2)C1(C)C | inactive
6 | Cc1ccc(NC(=O)OCCNC(=O)c2ccncc2)cc1 | inactive
7 | COc1ccc(CS(=O)/C(Cl)=C(/Cl)C(=O)Nc2ccc(OC)nc2)cc1 (stereo not given) | inactive
8 | Nc1nnc(SCC(=O)NC2CCCc3ccccc32)s1 (stereo not given) | inactive
9 | N#CCC(=O)N/N=C/c1cn(Cc2ccc3ccccc3c2)c2ccccc12 | inactive
10 | CC(C)(C)C1C/C(=C/c2ccco2)C(=O)/C(=C/c2ccco2)C1 (stereo not given) | inactive
11 | O=C(c1c(F)cccc1Cl)N1CCN(S(=O)(=O)c2ccc3c(c2)OCCCO3)CC1 | inactive
12 | Brc1c(CSc2nncc3ccccc23)nc2ccccn12 | inactive
13 | COC(=O)C1=C(C)NC(=O)CC1c1ccccc1OC (stereo not given) | inactive
14 | CCC1CCCCN1CCCNC(=O)Cn1nc(-c2ccccc2)ccc1=O (stereo not given) | inactive
15 | Cc1noc(C)c1C(=O)OCC(=O)N1CCN(S(=O)(=O)c2ccc3ccccc3c2)CC1 | inactive
16 | CSc1ccc(/C=N\NC(=O)COc2ccc(Cl)cc2Br)cc1 | inactive
17 | CC(C)Nc1ncnc2c1nnn2Cc1ccccc1 | inactive
18 | Cc1ccc(NS(=O)(=O)c2cc3c(cc2C)NC(=O)CO3)cc1 | inactive
19 | CCNc1nc(NC(C)C)nc(OCCOC(=O)c2ccccc2)n1 | inactive
20 | CC(C)Oc1ccc(CCC(=O)NNC(=S)NCc2ccccc2)cc1 | inactive
21 | C=CCn1c(SCc2csc(C)n2)nc2scc(-c3ccc(C)o3)c2c1=O | inactive
22 | COc1ccc(-c2csc(Cc3nc(O)cs3)n2)cc1 | inactive
23 | COc1ccc(-n2c(SCC(=O)NCc3cccs3)nnc2-c2ccoc2C)cc1 | inactive
24 | O=C(COc1cc(Cl)c(Cl)cc1Cl)NCCc1ccccn1 | inactive
25 | CN(C)c1nc(N)nc(CSc2nnnn2-c2cccc3ccccc23)n1 | inactive

Row | Structure (SMILES) | Potency
26 | COc1ccc(C(=O)CCc2ccccc2O)c(OC)c1 | inactive
27 | Cc1ccc2c(Cl)c(C(=O)NCCCn3ccnc3)sc2c1 | inactive
28 | Cc1nc2cc(C(F)(F)F)ccc2n1CCNc1nc(-c2cc(Cl)c(N)c(Cl)c2)cs1 | inactive
29 | CN(C)S(=O)(=O)c1ccc(NC(=O)COC(=O)c2n[nH]c3ccccc23)cc1 | inactive
30 | COc1ccc(C(=O)/C=C/Nc2ccccn2)cc1 | 15.8 µM (active)
31 | O=C(c1ccc[nH]c1=S)N1CCN(S(=O)(=O)c2ccc(Br)cc2Cl)CC1 | inactive
32 | Cn1c(=O)c2c(nc(SCCNS(=O)(=O)c3ccccc3)n2C)n(C)c1=O | inactive
33 | COc1cccc(/C=N\NC(=O)C2=NNC(=O)C2C)c1O (stereo not given) | 17.8 µM (active)
34 | Cc1cc(C(=O)N/N=C/c2ccccc2[N+](=O)[O-])c(C)o1 | inactive
35 | CC(C)(C)C(=O)OCc1nc(-c2ccc(O)c(O)c2)cs1 | inactive
36 | O=C(CSc1nnc(-c2cccs2)n1Cc1ccccc1)N1CCc2ccccc2C1 | inactive
37 | Cc1cc(C)c2nc(-c3ccco3)cc(C(=O)O)c2c1 | inactive
38 | COc1ccc(S(=O)(=O)Nc2ccc(F)cc2)c(C)c1C | inactive
39 | CCOc1ccc(S(=O)(=O)Nc2nccs2)cc1 | inactive
40 | O=C(NCc1ccccn1)c1ccc2nc(-c3ccco3)c(-c3ccco3)nc2c1 | inactive
41 | Cc1cc(-c2ccc(/C=N/n3cnnc3)o2)c([N+](=O)[O-])cc1C | inactive
42 | Cc1ccc(CNC(=O)C2CC(c3ccccc3[N+](=O)[O-])=NO2)o1 (stereo not given) | inactive
43 | O=c1[nH]c(-c2cccs2)nc2ccccc12 | inactive
44 | O=C(NCCN1C(=O)S/C(=C\c2cccnc2)C1=O)c1ccc(S(=O)(=O)N2CCCC2)cc1 | inactive
45 | COc1ccc(COCCN2CCN(S(=O)(=O)c3ccccc3)CCC2=O)cc1 | inactive
46 | Cc1cc(C)n(CCC(=O)N2CCN(S(=O)(=O)c3ccc(C)c(C)c3)CC2)n1 | inactive
47 | CCn1cc(C(=O)NCc2ccc3c(c2)OCO3)c2cc(OC)c(OC)cc2c1=O | inactive
48 | O=C(CSc1nnc(-c2ccc([N+](=O)[O-])cc2)o1)Nc1ccccn1 | inactive
49 | CCC(C)(C)NC(=O)C1c2ccccc2Oc2ccccc21 | inactive
50 | COc1cccc(C(=O)NNS(=O)(=O)c2ccc(F)cc2)c1 | inactive

Row | Structure (SMILES) | Potency
51 | COc1cc(/C=N\Nc2nc(-c3cccs3)c(NC(C)=O)s2)ccc1O | inactive
52 | Cc1cc(NC(=O)CSc2nnc(-c3ccc(Cl)s3)o2)no1 | inactive
53 | Cc1cc(C)n(-c2ccc3nncn3n2)n1 | inactive
54 | CCn1c(SCC(=O)N/N=C/C=C/c2ccccc2[N+](=O)[O-])nnc1-c1ccccc1 | inactive
55 | Cc1ccc(NC(=O)c2cc(-c3ccc(C)o3)nc3ccccc23)nc1 | inactive
56 | Oc1ccccc1CNc1ncc(Br)cc1Br | inactive
57 | O=C(NCc1ccco1)c1cccn2c(=O)c3c4c(sc3nc12)CCCC4 | inactive
58 | Cc1ccnc(-n2sc3ccccc3c2=O)n1 | inactive
59 | N#Cc1ccc(OCc2nnc(-c3ccc([N+](=O)[O-])cc3)o2)cc1 | inactive
60 | O=C(CCSCCc1ccccn1)Nc1nccs1 | inactive
61 | Cc1nc(SCC(=O)N2CC(=O)Nc3ccccc32)c2c(C)c(C)sc2n1 | inactive
62 | Cc1ccc(-c2cc(C(=O)N/N=C/C=C/c3ccco3)c3ccccc3n2)cc1C | inactive
63 | Cc1ccc(Cn2c(SCC(=O)N/N=C/c3ccccc3OCC(=O)O)nc3ccccc32)cc1 | inactive
64 | c1cc(-n2cnnn2)ccc1NC1=NCCC1 | inactive
65 | COc1cccc(CNC(=O)CCC2CCCN(C(=O)c3cc(C)[nH]n3)C2)c1 (stereo not given) | inactive
66 | Cc1cc(C)c(S(=O)(=O)N2C=CC(C(F)(F)F)=NCC2)c(C)c1 | inactive
67 | N#Cc1nc(COc2ccc(Cl)cc2)oc1N1CCCC1 | inactive
68 | Cc1ccc(S(=O)(=O)N2CCCC2C(=O)NCc2ccco2)cc1 (stereo not given) | inactive
69 | COCc1cc(=O)[nH]c(SC)n1 | inactive
70 | CCc1nnc(NC(=O)CSc2nc3c(c(=O)n2-c2ccccc2OC)SCC3)s1 | inactive
71 | CC1=C/C(=N\OS(=O)(=O)c2ccccc2)C=CC1=O | inactive
72 | Cc1cccc(CSc2nc3c(c(=O)n2C)SCC3)c1 | inactive
73 | O=c1[nH]c2ccccc2n2c(-c3ccccc3)nnc12 | 25.1 µM (active)
74 | CN(C)S(=O)(=O)c1cccc(-c2nn(-c3ccccc3)cc2/C=C2\SC(=S)N(CC(=O)O)C2=O)c1 | inactive
75 | C/C=C\C=C\C(=O)N1CC2(CC(c3cccc(NC(=O)/C(C)=C\C)c3)=NO2)C[C@H]1C(N)=O (stereo not given in full) | inactive

Row | Structure (SMILES) | Potency
76 | CC(=O)c1c(C)[nH]c(C(=O)Nc2cc(S(=O)(=O)N(C)C)ccc2C)c1C | inactive
77 | Cc1ccc(-c2nn(-c3ccccc3)cc2CN(Cc2ccccc2)C(=O)CCC(=O)O)o1 | inactive
78 | O=c1ccc2cc(S(=O)(=O)Nc3ccccc3F)ccc2o1 | inactive
79 | CN(CCc1ccccc1)c1ccc([N+](=O)[O-])cn1 | inactive
80 | C=CC(=O)c1ccc2ccccc2c1 | inactive
81 | COc1cccc(Nc2ncccc2C(=O)O)c1 | inactive
82 | N#Cc1c2c(c(N3CCN(CCO)CC3)n3c1nc1ccccc13)CCCC2 | inactive
83 | NC(=S)c1ccc(C(N)=S)o1 | inactive
84 | Cc1ccccc1-c1nnn(CC(=O)c2ccc(S(=O)(=O)N3CCCC3)cc2)n1 | inactive
85 | CN1CCCN(S(=O)(=O)c2ccc3c(c2)OCCO3)CC1 | inactive
86 | Cc1nc2nc(COc3ccccc3)[nH]n2c(=O)c1Cc1ccccc1 | inactive
87 | Cn1ncc(N2CCN(S(=O)(=O)c3ccc(Br)cc3)CC2)c(Cl)c1=O | inactive
88 | Cc1ccccc1-n1nc(C)c2c1N=C1C(Cl)=CC(Cl)=CN1C2c1ccc(C(=O)O)cc1 (stereo not given) | inactive
89 | Cn1c(=O)n(C)c2cc(NS(=O)(=O)c3ccc(F)cc3)ccc21 | inactive
90 | CC(=O)c1cc(C#N)c(SCC(=O)Nc2nccs2)nc1C | inactive
91 | Cn1c(SCC(=O)N/N=C/c2ccc(O)c(O)c2)nc2ccccc21 | inactive
92 | S=c1nc(C23CC4CC(CC(C4)C2)C3)nc2sccn12 | inactive
93 | CCn1c(NCCc2ccc(OC)c(OC)c2)nc2c1c(=O)n(C)c(=O)n2C | inactive
94 | O=C(COc1ccccc1[N+](=O)[O-])N/N=C/c1ccc[nH]1 | inactive
95 | Cc1ccc(C)c(S(=O)(=O)Nc2cccc(-n3cnnn3)c2)c1 | inactive
96 | C=C(C)C(=O)O[C@H]1C/C(C)=C\C(=O)/C=C(\C)[C@H](O)[C@@H]2OC(=O)C(=C)[C@@H]21 | inactive
97 | COc1cc2c(cc1O)[C@H](Cc1ccc(Oc3cc(C[C@@H]4NCCc5cc(OC)c(O)cc54)ccc3O)cc1)NCC2 | inactive
98 | COc1ccc(-c2ccc(CCC(=O)O)n2NC(=O)c2ccc(C(C)(C)C)cc2)cc1 | inactive
99 | COc1ccc2c(c1)C=CC1(O2)N(CCO)c2ccccc2C1(C)C (stereo not given) | inactive
100 | CN1CCN(c2ccc(S(=O)(=O)Nc3ccccc3)cc2[N+](=O)[O-])CC1 | inactive
